Structures are written as SMILES. This is part of a sample that, as a whole, favours compounds with a hit. Of some 83,000 tested, about 20% had one in any assay.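 Cell lines were cultured in 96-well plates, exposed to a single compound concentration, and assessed for percent growth 48 hours later.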 A number with no mark means an inactive call. Activity calls are given as the source filed them. Rule for the calls: active = growth percent below 10; inactive = the rest.

Holding throughout (test): NCI-60 one-dose screen, 48 h (100 = growth as untreated, 0 = no growth, -100 = all killed)
What all share (details): 10 µM unless noted

The subject of test [1] is DU-145 prostate.
The subject of test [2] is K-562 leukemia.
Test [3] relates to MALME-3M melanoma.
Test [4] concerns MDA-MB-231 breast.
For test [5], the system named is RXF 393 renal.
Test [6] deals with SF-268 CNS.
The subject of test [7] is SF-295 CNS.
Test [8] has as its system SF-539 CNS.
Test [9] relates to UACC-257 melanoma.
Test [10] deals with M14 melanoma.

As to `O=Nc1c(-c2c(O)[nH]c3ncccc23)[nH]c2ccccc12`, the growth in test [1] is 62.2%; in test [2], 53.3%; in test [3] it was 91%; in [4] it was 78.6%; in test [5], 29.4%; in test [6], 66.2%. The growth in test [7] was 94.9%; in test [8], 50.3%; in test [9], 92.6%; in test [10], 56.4%.
Consider `CC1(c2ccccc2O)NN=C(/N=C/c2cccc([N+](=O)[O-])c2)N1C(Cc1c[nH]c2ccccc12)C(=O)O` (stereo not given), for which the growth in test [1] is 114%; in test [2], 89.8%; in test [3] it was 94.1%; in test [4], 80.5%; in test [5] it was 90.9%; in test [6], 95.7%. The growth in [7] is 107%; in test [8], 99.4%; in test [9] it was 90.6%; in test [10] it was 92%.
On to `CC1=Nc2cnc(Nc3ccc(OCCN4CCCC4)cc3)nc2Nc2ccccc21`, for which the growth is 56.1% in test [1]; 39.6% in [2]; 68% in test [3]; 59.7% in [4]; 36% in [5]; 63.9% in [6]. The growth is 85.6% in [7], 68.6% in test [8], 89.3% in test [9] and 52.6% in test [10].
As for `O=C1Nc2ccc(Br)cc2/C1=N/c1n[nH]c(=S)s1`, the growth in [1] is 106%; in [2], 90.8%; in [3] it was 107%; in [4], 105%; in [5], 109%; in [6], 91.5%. Moreover, the growth in [7] was 101%; in test [8] it was 99.7%; in test [9] it was 99.6%; in test [10], 99.8%.
Take `C=C1CC[C@@H]2[C@](C)(COC(C)=O)[C@H](OC(C)=O)CC[C@@]2(C)[C@@H]1CC(Sc1ccccc1)C1=CCOC1=O` (stereo not given in full): the growth in [1] is 16.4%; in test [2], 3.95% (active); in test [3] it was 16.8%; in test [4], 7.4% (active); in test [5], 5.01% (active); in test [6], 11.6%. Also, the growth in test [7] is 65.9%; in test [8] it was -43.6% (active); in test [9], 29.4%; in test [10] it was -4.19% (active).
Regarding `O=C(c1ccccc1)C1C(=O)N2C(=S)N(c3ccccc3)C(=O)C2C1c1ccc(Cl)cc1` (stereo not given), the growth in test [1] was 109%; in [2], 99.1%; in test [3], 88.1%; in [4] it was 90.4%; in [5], 90.4%; in [6], 97.5%. The growth in [7] is 94.2%; in test [8] it was 98%; in test [9], 101%; in test [10], 96.3%.
On to `c1ccc(C2=NN[C@H](c3cn(-c4ccccc4)nc3-c3ccccc3)C2)cc1`, for which the growth was 56.1% in test [1]; 85.2% in test [2]; 53.4% in test [3]; 14% in test [4]; 32.1% in [5]; 52% in test [6]. For the same molecule, the growth in [7] is -23.8% (active); in test [8], 38.5%; in test [9], 65.2%; in [10], 45.6%.
For the molecule `CC(C)N1CCN(Cc2ccc3c(NNC(=O)c4ccccc4)nc4cc(F)ccc4n23)CC1`, the growth in test [1] was 30.8%; in test [2] it was 15.7%; in test [3], 25%; in test [4] it was 43.1%; in test [5], 37.7%; in test [6] it was 24.1%. Moreover, the growth in test [7] was 16.5%; in [8], 10.5%; in test [9], 12.4%; in test [10], 6.58% (active).
With `COC(=O)CNC(=O)[C@H](Cc1ccccc1)NCc1ccncc1`, the growth in test [1] was 105%; in [2] it was 89.1%; in test [3], 95.7%; in [4] it was 105%; in [5], 112%; in test [6], 107%. For the same molecule, the growth was 99% in test [7], 102% in [8], 84.4% in test [9] and 105% in test [10].
As for `COc1ccc(/C=C2\C(=O)N=C3N2NC(c2cc(Br)ccc2O)C=C(C)N3c2ccccc2)cc1` (stereo not given), the growth in [1] is 104%; in [2], 97.3%; in test [3], 92.2%; in test [4] it was 92.8%; in test [5], 97.7%; in test [6], 100%. Also, the growth in test [7] is 101%; in test [8], 99.9%; in test [9], 96.7%; in test [10] it was 98.8%.
For the molecule `CC1=C(C(=O)OC(C)C)C(c2ccc3c(c2)OCO3)NC(=S)N1` (stereo not given), the growth in test [1] is 109%; in [2] it was 107%; in test [3] it was 95.9%; in test [4] it was 101%; in [5], 106%; in [6] it was 103%. Also, the growth was 95.8% in [7], 98.9% in test [8], 100% in test [9] and 99% in [10].
`O=C(CI)NC1Oc2ccccc2-c2oc(=O)c(-c3ccccc3)cc21` (stereo not given): the growth in test [1] was -93.8% (active); in [2], -13% (active); in [3], -77.1% (active); in test [4], -68.8% (active); in test [5], -89.4% (active); in test [6], -72.2% (active). The growth in [7] is 87.4%; in test [8], -89.5% (active); in test [9], 77.3%; in test [10], -39.8% (active).
For the molecule `CN(CCn1sc(=O)n(Cc2ccccc2)c1=O)Cc1ccc2c(Cl)cc(Cl)c(O)c2n1`, the growth in [1] is 51.6%; in test [2], 13.7%; in [3], 63.7%; in test [4], 46.4%; in test [5], 53.7%; in [6], 46.1%. Further, the growth in [7] is 30.5%; in test [8], 47.1%; in [9] it was 78.5%; in [10] it was 49.4%.

The values above are taken from PubChem BioAssay (NCI).
